Results: ChEMBL document CHEMBL3988442, “University of Dundee, Small-Polar-MMV Screening Library” (2021)
Hit rate of the full screen: of about 66,000 compounds, about 960 (1.5%) showed an effect of 50% or more. The sample holds strong results, similar compounds and a random draw of the others, so the mix is not that of the screen.

Tested on: Trypanosoma brucei
Assay: Trypanosoma brucei 72 hour study
Type: functional, organism-based
Set-up: scale not given: in the data most compounds retested in dose-response had high values

| SMILES | Percent Effect (30.3 µM, […]) [%] | Percent Effect (30 µM, 30.03 µM) [%] |
| --- | --- | --- |
| CCOc1ccc(CC(=O)N2CCN(c3nccn3CC)CC2)cc1.Cl | 9.034 |  |
| Cn1cnnc1S(=O)(=O)C1CCN(S(=O)(=O)c2ccc(F)c(Cl)c2)CC1 |  | 73.39 |
| CC(NC(=O)Nc1nccs1)C(=O)NC1CCCC1 (configuration not stated) |  | -0.2762 |
| O=C(NCC1CCCO1)N1CCN(Cc2ccc3c(c2)CCO3)CC1 (configuration not stated) | 17.02 |  |
| COc1ccc(-c2c[nH]c([C@@H]3COCCN3)n2)cc1 |  | -38.08 |
| CN(C)C(=O)c1cnc2n1CCN(Cc1ccccc1)C2.O=C(O)C(F)(F)F |  | -11.93 |
| Cc1ccc(N2CCC(c3[nH]ncc3Cc3ccccc3)CC2)nn1 |  | 58.22 |
| FC(F)(F)c1ccccc1CCC1CCCN(Cc2cscn2)C1 (configuration not stated) | 51.05 |  |
| Cc1cc(C)n(-c2nc(C(=O)NCCN3CCC(C)CC3)cs2)n1 | 41.67 |  |
| Fc1cnc(N2C[C@@H]3COC[C@]3(COc3ccccn3)C2)nc1.O=C(O)C(F)(F)F.O=C(O)C(F)(F)F | -2.43 |  |
| O=C(c1cc(-c2ccn(CC3CC3)n2)n2ccccc12)N1CCOCC1 | 100.3 |  |
| O=C(C[C@@H]1COC[C@H]2CN(C(=O)c3ccccn3)C[C@@H]12)N1CCCC1.O=C(O)C(F)(F)F |  | -14.99 |
| CCN(CC1CCOC1)C(=O)c1ccc(N2CCOCC2)c(F)c1 (configuration not stated) | -9.543 |  |
| CN(C)[C@@H]1CN(C(=O)CCc2ccccc2)[C@@H]2CCCO[C@H]12.O=C(O)C(F)(F)F | -48.96 |  |
| CCc1cc(CNC(=O)c2cc(NC(=O)C(C)C)ccc2Cl)[nH]n1 | 61.59 |  |
| COc1cccc(CN2CCC(O)(c3ccc(C)cn3)CC2)c1OC | -256.8 |  |
| Cl.Cl.O=C([C@@H]1CSCN1)N1CC2(CCNCC2)c2cc(Cl)ccc21 | -15.46 |  |
| CN(C)CCNC(=O)C1Cc2nc(-c3ccsc3)sc2N1CC1CC1.O=C(O)C(F)(F)F (configuration not stated) | 5.041 |  |
| Cl.O=C(c1ccccc1F)N1CC2(CCNCC2)c2cc(Cl)ccc21 | -26.55 |  |
| Cc1ccccc1SC1CCN(C(=O)[C@H]2[C@@H]3CNC[C@@H]32)CC1 | 52.77 |  |
| O=C(O)C(F)(F)F.O=C(c1cscn1)N1CC[C@@H]2[C@@H]1CCN2CC1CCOC1 (some centres not stated) | -46.23 |  |
| C[C@@H]1CN(Cc2cccnc2)C[C@]12CCN(CCN1CCCC1)C2=O.O=C(O)C(F)(F)F.O=C(O)C(F)(F)F.O=C(O)C(F)(F)F | -30.87 |  |
| CCCn1ccnc1-c1cccc(NC(=O)C2CCCOC2)c1 (configuration not stated) | -87.17 |  |
| O=C(Nc1ccc(-c2cnc(NCCO)nc2)cc1)[C@@H]1CCCCN1 | 53.19 |  |

| SMILES | Percent Effect (30.3 µM, […]) [%] | Percent Effect (30 µM, 30.03 µM) [%] |
| --- | --- | --- |
| O=C1NCC(c2ccc(Cl)cc2)Cc2[nH]c(CCN3CCOCC3)nc21 (configuration not stated) | -6.17 |  |
| O=C(c1cc2cc(I)ccc2[nH]1)N1CCC(Nc2cccnn2)CC1 | 85.16 |  |
| CNC(=O)CN1CC[C@H]2CN(C(=O)c3ccccc3C)C[C@H]2C1.O=C(O)C(F)(F)F | -31.13 |  |
| CN1C(=O)CC[C@@H]2[C@H]1CCN2S(=O)(=O)Cc1ccccc1 |  | -49.38 |
| COc1cccc(O[C@H]2CCN(c3nc(C)cc(C)n3)CC[C@@H]2O)c1 | -10.89 |  |
| CCS(=O)(=O)c1ccccc1N1CCC(NC2CCCC2)CC1 | 22.61 |  |
| Cc1nn(C)c(C)c1-c1cc(-c2cnn(C)c2C2CC2)c(C#N)c(N)n1 | 20.75 |  |
| O=C(Nc1ccncc1)NC1CCN(c2ccccc2OC(F)F)C1 (configuration not stated) |  | 57.33 |
| O=C(N[C@H]1CC[C@@]2(CCC(=O)N2CC2CC2)CC1)c1cnccn1 | -8.587 |  |
| CC(C)c1noc(CCNC(=O)NCC2COc3ccccc3O2)n1 (configuration not stated) |  | -35.89 |
| CN(CCc1ccccn1)C(=O)c1cccs1.Cl |  | -41.89 |
| COc1ccc(C)cc1CN(Cc1ncc(C)o1)C1CCN(C)C1 (configuration not stated) |  | -50.91 |
| Fc1cccc(CN2CCC3(CCCN3c3ncccn3)CC2)c1.O=C(O)C(F)(F)F | -16.3 |  |
| Cc1ncsc1C(=O)N1CC[C@@]2(O)CCN(C(=O)N3CCCC3)C[C@H]2C1 | -70.48 |  |
| O=C(O)C(F)(F)F.O=C1COC2(CCN(Cc3ccoc3)CC2)CN1c1ccccc1 |  | -9.648 |
| CC(C)(C)NC(=O)NC(=O)CNc1c(F)cccc1N1CCCC1 |  | -52.35 |
| CCCS(=O)(=O)N1CCO[C@H]2[C@@H](Oc3cccnc3)CC[C@@H]21.O=C(O)C(F)(F)F | -3.605 |  |
| CCCc1nnc(NCCc2noc(C3CCC3)n2)o1 |  | -16.87 |
| CCc1ccc(CN2C[C@@H]3COC[C@H](NS(C)(=O)=O)[C@@H]3C2)o1.O=C(O)C(F)(F)F | -9.462 |  |
| COCCNc1ccc(CC2CCCNC2)cn1.Cl (configuration not stated) | 0.7781 |  |
| CC(Nc1ccc(C#N)cc1F)c1cccc(S(N)(=O)=O)c1 (configuration not stated) |  | 35.16 |
| CN1CCN(Cc2cnc3n2CCN(Cc2cccnc2)CC3)CC1.O=C(O)C(F)(F)F.O=C(O)C(F)(F)F.O=C(O)C(F)(F)F | -39.08 |  |
| CCN(CC)S(=O)(=O)c1ccc(CNC(=O)N2CCCCCC2)cc1 |  | 27.66 |
